Reference: PubChem BioAssay
For part of these data: Entries with a potency or affinity are not part of this list. Active and inactive are the calls of the source. Unless noted, the rule behind the calls is not given here.

What was measured:
[1] = antimalarial activity against Dd2 strain (AID 2302;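 active = growth inhibition above 50% at the single 2 µM test dose, taken to imply half-maximal potency below 2 µM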;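 note: 0% = DMSO untreated growth and 100% = chloroquine plus artemisinin killed control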); conditions: P. falciparum Dd2 in RBCs, LDH growth readout, 72 h; at 2 µM; hits give high values
[2] = human hepatoma cell viability loss – ATP luminescence, cytotoxicity control for P. falciparum antimalarial project, primary screen (AID 2303;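 active = inhibition above 50%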;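 note: 0% = DMSO wells and 100% = digitonin-killed cells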); conditions: HepG2 viability, 24-48 h, at 10 µM, hits give high values
[3] = biological target: L-lactate dehydrogenase (Plasmodium falciparum (isolate CDC / Honduras)) (UniProt Q27743); assay: PfLDH activity inhibition – cell lysate, 3D7 strain, counter-screen for P. falciparum growth inhibition project (AID 2304);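 note: 0% = vehicle and 100% = reference inhibitor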; conditions: P. falciparum 3D7 crude extract, LDH APAD/NBT absorbance; at 2 µM; hits give high values
Chain of L-lactate dehydrogenase (Plasmodium falciparum (isolate CDC / Honduras)) (Q27743 whole entry, looked up): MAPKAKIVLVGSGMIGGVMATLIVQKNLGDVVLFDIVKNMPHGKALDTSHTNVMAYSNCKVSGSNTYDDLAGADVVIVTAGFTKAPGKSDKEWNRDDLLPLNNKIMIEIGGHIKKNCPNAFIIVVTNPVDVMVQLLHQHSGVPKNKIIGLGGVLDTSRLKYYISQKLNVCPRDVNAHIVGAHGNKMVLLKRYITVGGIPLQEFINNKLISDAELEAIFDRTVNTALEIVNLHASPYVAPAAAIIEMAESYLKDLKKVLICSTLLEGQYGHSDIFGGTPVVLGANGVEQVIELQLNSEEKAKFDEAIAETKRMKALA

[4] = inhibition of 3D7 malaria parasite growth – strain 3D7 (AID 2306);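 note: 0% = DMSO wells and 100% = chloroquine plus artemisinin control wells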; conditions: P. falciparum 3D7 erythrocytic growth, LDH absorbance, 72 h; at 2 µM; hits give high values
[5] = biological target: Calcium-dependent protein kinase 1 (Plasmodium falciparum (isolate 3D7)) (UniProt P62344); assay: PfCDPK1 kinase inhibitors, biochemical, TCAMS library (AID 1159585; cut-off not given, nearly all actives have IC50 up to about 0.98 µM;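 note: inhibitors leave more ATP so luminescence rises with inhibition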); conditions: recombinant PfCDPK1, Kinase-Glo ATP depletion luminescence
Chain of Calcium-dependent protein kinase 1 (Plasmodium falciparum (isolate 3D7)) (P62344 whole entry, looked up): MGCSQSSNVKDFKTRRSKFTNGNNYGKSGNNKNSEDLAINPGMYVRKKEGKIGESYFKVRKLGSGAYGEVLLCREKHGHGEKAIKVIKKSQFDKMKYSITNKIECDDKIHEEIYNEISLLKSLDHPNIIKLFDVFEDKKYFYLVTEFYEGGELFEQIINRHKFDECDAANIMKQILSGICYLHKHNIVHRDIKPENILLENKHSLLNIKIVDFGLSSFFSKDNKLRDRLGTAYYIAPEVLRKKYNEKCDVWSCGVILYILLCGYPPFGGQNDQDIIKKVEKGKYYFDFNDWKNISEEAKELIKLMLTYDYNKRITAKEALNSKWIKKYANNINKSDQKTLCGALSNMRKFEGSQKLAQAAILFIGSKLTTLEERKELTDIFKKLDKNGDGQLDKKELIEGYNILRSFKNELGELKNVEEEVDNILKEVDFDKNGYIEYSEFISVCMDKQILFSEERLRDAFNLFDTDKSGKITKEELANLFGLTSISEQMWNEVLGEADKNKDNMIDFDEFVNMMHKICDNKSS

[6] = biological target: Plasmodium falciparum protein kinase 6 (PK6, PF3D7_1337100) (UniProt Q8IDW1); assay: PfPK6 kinase inhibitors, biochemical, TCAMS library (AID 1159586); conditions: recombinant PfPK6, Kinase-Glo ATP depletion luminescence
Chain of Plasmodium falciparum protein kinase 6 (PK6, PF3D7_1337100) (Q8IDW1 1-305): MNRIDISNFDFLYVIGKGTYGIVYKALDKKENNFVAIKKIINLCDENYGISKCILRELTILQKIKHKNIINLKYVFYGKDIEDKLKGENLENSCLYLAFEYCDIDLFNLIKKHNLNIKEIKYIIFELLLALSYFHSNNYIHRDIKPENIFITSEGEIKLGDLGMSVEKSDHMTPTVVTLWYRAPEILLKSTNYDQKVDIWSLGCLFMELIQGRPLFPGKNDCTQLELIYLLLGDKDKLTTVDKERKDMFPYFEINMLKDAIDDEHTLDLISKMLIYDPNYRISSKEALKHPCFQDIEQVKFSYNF

[7] = biological target: Protein kinase 7 (PK7), Plasmodium falciparum 3D7 (PF3D7_0213400) (UniProt Q7YTF7); assay: inhibition of Plasmodium PK7 catalytic activity – biochemical, TCAMS antimalarial set, Kinase-Glo luminescence (AID 1159587); conditions: recombinant PfPK7, Kinase-Glo ATP depletion luminescence
Chain of Protein kinase 7 (PK7), Plasmodium falciparum 3D7 (PF3D7_0213400) (Q7YTF7 1-343): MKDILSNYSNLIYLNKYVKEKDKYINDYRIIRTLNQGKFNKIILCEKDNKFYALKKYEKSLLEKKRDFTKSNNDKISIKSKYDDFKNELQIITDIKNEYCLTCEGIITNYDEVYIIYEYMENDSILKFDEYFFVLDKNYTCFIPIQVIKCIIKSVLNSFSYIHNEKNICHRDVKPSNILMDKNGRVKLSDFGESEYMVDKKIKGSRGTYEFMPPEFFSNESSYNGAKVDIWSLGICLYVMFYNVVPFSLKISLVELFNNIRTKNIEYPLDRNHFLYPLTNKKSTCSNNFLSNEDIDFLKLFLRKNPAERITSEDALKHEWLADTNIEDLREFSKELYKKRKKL

[8] = biological target: Calcium-dependent protein kinase 4 (Plasmodium falciparum (isolate 3D7)) (UniProt Q8IBS5); assay: PfCDPK4 kinase inhibitors, biochemical, TCAMS library (AID 1159588; cut-off not given, nearly all actives have IC50 up to about 0.91 µM); conditions: recombinant PfCDPK4, Kinase-Glo ATP depletion luminescence
Chain of Calcium-dependent protein kinase 4 (Plasmodium falciparum (isolate 3D7)) (Q8IBS5 whole entry, looked up): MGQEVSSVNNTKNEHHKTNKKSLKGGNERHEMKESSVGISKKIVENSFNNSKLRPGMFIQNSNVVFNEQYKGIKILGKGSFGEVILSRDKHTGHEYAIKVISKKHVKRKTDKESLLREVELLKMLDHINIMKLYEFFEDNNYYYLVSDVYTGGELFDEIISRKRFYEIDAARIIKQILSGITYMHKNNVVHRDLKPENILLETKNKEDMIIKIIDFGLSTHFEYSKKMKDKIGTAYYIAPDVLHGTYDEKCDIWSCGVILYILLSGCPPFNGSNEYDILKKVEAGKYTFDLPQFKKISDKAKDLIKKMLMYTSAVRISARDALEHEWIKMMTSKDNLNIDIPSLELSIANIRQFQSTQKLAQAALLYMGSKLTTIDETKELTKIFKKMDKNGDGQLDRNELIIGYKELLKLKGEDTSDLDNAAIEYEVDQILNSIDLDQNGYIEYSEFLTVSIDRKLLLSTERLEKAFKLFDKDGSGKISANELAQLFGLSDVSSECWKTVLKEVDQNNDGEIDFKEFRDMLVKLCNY

CN1CCC(C(=O)N(Cc2ccc(-c3ccc(CNCCc4ccc(S(C)(=O)=O)cc4)cn3)cc2)C2CCN(Cc3ccccc3)CC2)CC1
active: growth inhibition [1] 95% | growth inhibition [4] 102%
inactive: inhibition [2] 11% | inhibition [3] -5% | outcome [5] | outcome [6] | outcome [7] | outcome [8]

Cc1ccc(N2C(N)=NC(N)=NC2c2ccccc2)cc1 (configuration not stated)
inactive: growth inhibition [1] 1% | inhibition [2] 11% | inhibition [3] -1% | outcome [5] | outcome [6] | outcome [7] | outcome [8]
active: growth inhibition [4] 94%

NCc1ccc(CNCc2ccc(-c3ccc(-c4nc5ccc(C(F)(F)F)cc5[nH]4)s3)cc2)cc1
active: growth inhibition [1] 92% | growth inhibition [4] 95%
inactive: inhibition [2] 34% | inhibition [3] -2% | outcome [5] | outcome [6] | outcome [7] | outcome [8]

CCCCNC[C@@H](O)[C@H](Cc1ccccc1)NC(=O)c1cc(NCC)cc(N2CCCCS2(=O)=O)c1
active: growth inhibition [1] 98% | growth inhibition [4] 99%
inactive: inhibition [2] 11% | inhibition [3] 2% | outcome [5] | outcome [6] | outcome [7] | outcome [8]

CC(=O)NCC(=O)NC1=NC(C)(C)N(OCc2ccc3ccccc3c2)C(N)=N1
active: growth inhibition [1] 97% | inhibition [2] 66% | growth inhibition [4] 95%
inactive: inhibition [3] -1% | outcome [5] | outcome [6] | outcome [7] | outcome [8]

NC(N)=Nc1nc(-c2cccc(NC(=O)NCc3cccc4ccccc34)c2)cs1
inactive: growth inhibition [1] 32% | inhibition [2] 14% | inhibition [3] 5% | outcome [5] | outcome [6] | outcome [7] | outcome [8]
active: growth inhibition [4] 101%

CC(C)c1ccc(C=CC(=O)N2CCC(CCN3CCC(c4c[nH]c5ccccc45)CC3)CC2)cc1
inactive: growth inhibition [1] 11% | inhibition [3] 4% | outcome [5] | outcome [6] | outcome [7] | outcome [8]
active: inhibition [2] 85% | growth inhibition [4] 93%

O=C(N[C@@H](CC1CCCCC1)C(=O)NC1CCCc2ccccc21)c1ccc(O)c(-c2cccc([N+](=O)[O-])c2)c1 (some centres not stated)
active: growth inhibition [1] 98% | growth inhibition [4] 99%
inactive: inhibition [2] -12% | inhibition [3] 1% | outcome [5] | outcome [6] | outcome [7] | outcome [8]

O=C(NC1CCN(Cc2ccccc2)CC1)c1ccc(CNC2CCN(Cc3ccccc3)CC2)cc1
active: growth inhibition [1] 58% | growth inhibition [4] 99%
inactive: inhibition [2] 14% | inhibition [3] 3% | outcome [5] | outcome [6] | outcome [7] | outcome [8]

C=CCc1cc(OC)ccc1OCCCOc1c(C)nc(N)nc1N
active: growth inhibition [1] 97% | inhibition [2] 67% | growth inhibition [4] 92%
inactive: inhibition [3] -2% | outcome [5] | outcome [6] | outcome [7] | outcome [8]

NC1=NC(Cc2ccccc2)N(c2ccc(Cl)cc2)C(N)=N1 (configuration not stated)
inactive: growth inhibition [1] 4% | inhibition [2] 21% | inhibition [3] -2% | outcome [5] | outcome [6] | outcome [7] | outcome [8]
active: growth inhibition [4] 93%

CN(C)CCOc1ccc2c(=O)cc(CCc3cccc(F)c3F)n(CC(=O)N(C)Cc3ccc(-c4ccc(C(F)(F)F)cc4)cc3)c2c1
active: growth inhibition [1] 60% | growth inhibition [4] 90%
inactive: inhibition [2] 33% | inhibition [3] 2% | outcome [5] | outcome [6] | outcome [7] | outcome [8]

CC12CCC(=O)N1C(C(=O)Nc1cccc(C(=O)Nc3cccc(C(F)(F)F)c3)c1)CS2 (configuration not stated)
inactive: inhibition [2] 6% | inhibition [3] -3% | outcome [5] | outcome [6] | outcome [7] | outcome [8]
active: growth inhibition [1] 89% | growth inhibition [4] 92%

CCCCC(N)COc1cccc2c(-c3ccncc3)c(-c3cccc(NC(=O)Nc4ccccc4)c3)nn12 (configuration not stated)
active: growth inhibition [1] 82% | growth inhibition [4] 102%
inactive: inhibition [2] 13% | inhibition [3] 0% | outcome [5] | outcome [6] | outcome [7] | outcome [8]

CS(=O)(=O)Nc1ccc(OCCCCCCOc2ccc(NS(C)(=O)=O)cc2)cc1
inactive: inhibition [2] 3% | inhibition [3] 4% | outcome [5] | outcome [6] | outcome [7] | outcome [8]
active: growth inhibition [1] 82% | growth inhibition [4] 93%

COc1ccc2nccc([C@@H](O)CN3CCC(NCc4cc5ccccc5s4)CC3)c2c1
active: growth inhibition [1] 53% | growth inhibition [4] 97%
inactive: inhibition [2] 8% | inhibition [3] 3% | outcome [5] | outcome [6] | outcome [7] | outcome [8]

c1cc(CNC2Cc3ccc(-c4cccs4)cc3C2)cc(-n2ccnc2)c1 (configuration not stated)
inactive: inhibition [2] 0% | inhibition [3] -1% | outcome [5] | outcome [6] | outcome [7] | outcome [8]
active: growth inhibition [1] 63% | growth inhibition [4] 100%

O=C(Nc1ccc(Cl)c(Cl)c1)Nc1ccc2c(c1)CCNCC2
active: growth inhibition [4] 86%
inactive: growth inhibition [1] 37% | inhibition [2] 13% | inhibition [3] -1% | outcome [5] | outcome [6] | outcome [7] | outcome [8]

CC(C)CNC(=O)c1ccnc(-c2ccc(CNC3Cc4ccccc4C3)cc2)c1
inactive: growth inhibition [1] 29% | inhibition [2] 25% | inhibition [3] -5% | outcome [5] | outcome [6] | outcome [7] | outcome [8]
active: growth inhibition [4] 99%

Cc1nc2sccn2c1C(=O)NCCc1ccccc1Cl
inactive: growth inhibition [1] 1% | inhibition [2] 6% | inhibition [3] 3% | outcome [5] | outcome [6] | outcome [7] | outcome [8]
active: growth inhibition [4] 96%

Cc1ccc(NC(=O)c2cc(S(=O)(=O)NC(C)(C)C)ccc2C)nc1
inactive: inhibition [2] -1% | inhibition [3] -2% | outcome [5] | outcome [6] | outcome [7] | outcome [8]
active: growth inhibition [1] 80% | growth inhibition [4] 86%

O=C(NCCCCNCC(Cc1cccc(O)c1)c1ccccc1)c1ccc(NC(=O)c2ccc(Cl)cc2)cc1 (configuration not stated)
inactive: growth inhibition [1] 1% | inhibition [2] -1% | inhibition [3] 2% | outcome [5] | outcome [6] | outcome [7] | outcome [8]
active: growth inhibition [4] 96%

O=C(Nc1ccc(C(F)(F)F)cc1)NC1CCN(c2ccnc3ccccc23)CC1
inactive: inhibition [2] 46% | inhibition [3] -2% | outcome [5] | outcome [6] | outcome [7] | outcome [8]
active: growth inhibition [1] 62% | growth inhibition [4] 103%

C[C@H](Nc1nc(C(Oc2ccccc2)c2ccccc2)nc2[nH]ncc12)c1ccccc1 (some centres not stated)
inactive: inhibition [2] 15% | inhibition [3] -5% | outcome [5] | outcome [6] | outcome [7] | outcome [8]
active: growth inhibition [1] 56% | growth inhibition [4] 100%

Cc1cnc(C(=O)Nc2cccc(-c3csc(-c4nc5ccccc5[nH]4)c3)c2)cn1
inactive: inhibition [2] 31% | inhibition [3] -1% | outcome [5] | outcome [6] | outcome [7] | outcome [8]
active: growth inhibition [1] 80% | growth inhibition [4] 98%

CCN(CCCN1CCCCC1)c1cc(C)nc(Nc2cccc3c2CCCC3)n1
inactive: growth inhibition [1] 46% | inhibition [3] -3% | outcome [5] | outcome [6] | outcome [7] | outcome [8]
active: inhibition [2] 60% | growth inhibition [4] 92%

CN(Cc1ccncc1)C(Cc1ccccc1)C1CCN(Cc2ccc(O)c(Cl)c2)CC1 (configuration not stated)
active: growth inhibition [1] 97% | growth inhibition [4] 96%
inactive: inhibition [2] 22% | inhibition [3] -4% | outcome [5] | outcome [6] | outcome [7] | outcome [8]

COc1c(C2CCN(CCCCNC(=O)c3ccc(-c4ccc(C#N)cc4)c(O)c3)CC2)ccc2c1CCCC2
inactive: inhibition [2] 35% | inhibition [3] -2% | outcome [5] | outcome [6] | outcome [7] | outcome [8]
active: growth inhibition [1] 78% | growth inhibition [4] 100%

O=C(Nc1ccc2c(c1)CN(Cc1ccc(N3CCCC3)o1)CCC2)c1ccoc1
active: growth inhibition [1] 76% | growth inhibition [4] 89%
inactive: inhibition [2] 4% | inhibition [3] -3% | outcome [5] | outcome [6] | outcome [7] | outcome [8]

Cc1cc(C(=O)CN2C(=O)NC3(CCCc4ccccc43)C2=O)c(C)n1Cc1ccc(F)cc1 (configuration not stated)
inactive: inhibition [2] 4% | inhibition [3] 2% | outcome [5] | outcome [6] | outcome [7] | outcome [8]
active: growth inhibition [1] 53% | growth inhibition [4] 92%

CS(=O)(=O)c1ccc(CNCc2ccc(-c3ccc(-c4nc5ccc(C(F)(F)F)cc5[nH]4)cc3)cc2)cc1
active: growth inhibition [1] 82% | growth inhibition [4] 101%
inactive: inhibition [2] 26% | inhibition [3] 3% | outcome [5] | outcome [6] | outcome [7] | outcome [8]

S=C(NN=Cc1ccccn1)Nc1ccc(Cl)c(Cl)c1
inactive: inhibition [2] 40% | inhibition [3] 5% | outcome [5] | outcome [6] | outcome [7] | outcome [8]
active: growth inhibition [1] 85% | growth inhibition [4] 98%

CC1CCN(C(=O)C(Cc2c[nH]c3ccccc23)NS(=O)(=O)c2ccc(Cl)cc2)CC1 (configuration not stated)
inactive: inhibition [2] -22% | inhibition [3] -4% | outcome [5] | outcome [6] | outcome [7] | outcome [8]
active: growth inhibition [1] 99% | growth inhibition [4] 100%

Oc1ccc(CCCNc2nc(NCc3cccc4ccccc34)nc(N3CCNCC3)n2)cc1
inactive: growth inhibition [1] 4% | inhibition [2] 9% | inhibition [3] -1% | outcome [5] | outcome [6] | outcome [7] | outcome [8]
active: growth inhibition [4] 100%

COc1ccc2nccc(N3CCC(SCCNCc4ccc5c(n4)NC(=O)CS5)C3)c2n1 (configuration not stated)
inactive: inhibition [2] 34% | inhibition [3] 2% | outcome [5] | outcome [6] | outcome [7] | outcome [8]
active: growth inhibition [1] 100% | growth inhibition [4] 95%

COc1ccc(C2C(C(=O)Nc3ccc(C)c(F)c3)c3cc(OC)c(OC)cc3C(=O)N2C)cc1 (configuration not stated)
active: growth inhibition [4] 81%
inactive: growth inhibition [1] 26% | inhibition [2] 6% | inhibition [3] -2% | outcome [5] | outcome [6] | outcome [7] | outcome [8]

O=C(/C=C/c1ccc(Cl)c(Cl)c1)NCCCCCN1CCC(NC(=O)Nc2ccccc2F)CC1
inactive: growth inhibition [1] 25% | inhibition [2] 14% | inhibition [3] -5% | outcome [5] | outcome [6] | outcome [7] | outcome [8]
active: growth inhibition [4] 95%

CCCNCc1ccc(-c2ccc(CN(CCOC)C(=O)c3nn(-c4ccccc4)nc3C)cc2)nc1
active: growth inhibition [1] 71% | growth inhibition [4] 99%
inactive: inhibition [2] 18% | inhibition [3] 3% | outcome [5] | outcome [6] | outcome [7] | outcome [8]

COc1cc(Nc2nccc(N3CCC(NC(=O)c4cccc(C#N)c4)C3)n2)cc(OC)c1OC (configuration not stated)
inactive: inhibition [2] 13% | inhibition [3] -8% | outcome [5] | outcome [6] | outcome [7] | outcome [8]
active: growth inhibition [1] 76% | growth inhibition [4] 91%
